Screening data from PubChem.
TRHR PAM: allosteric enhancers of human TRH receptor. P34981. enhancement, % at 2 µM. TRHR cells, fluo-8 calcium fluorescence, EC20 TRH enhancement. actives 0.66% (n = 360,000); in the data active = enhancement above about 30%
Target sequence (P34981 whole entry, looked up): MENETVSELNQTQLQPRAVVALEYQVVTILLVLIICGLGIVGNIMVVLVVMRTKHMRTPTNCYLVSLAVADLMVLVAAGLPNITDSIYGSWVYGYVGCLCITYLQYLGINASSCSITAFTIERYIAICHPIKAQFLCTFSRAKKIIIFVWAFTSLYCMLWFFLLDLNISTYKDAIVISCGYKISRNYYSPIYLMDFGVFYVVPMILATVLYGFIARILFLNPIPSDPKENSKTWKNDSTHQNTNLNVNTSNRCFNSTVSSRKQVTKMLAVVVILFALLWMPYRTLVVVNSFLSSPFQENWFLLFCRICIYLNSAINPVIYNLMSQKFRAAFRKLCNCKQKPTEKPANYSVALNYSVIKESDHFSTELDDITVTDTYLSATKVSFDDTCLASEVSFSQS
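TRHR-expressing cells loaded with fluo-8 calcium dye were read kinetically (ex 480/em 530) during compound addition, then stimulated with an EC20 of TRH (10 nM final). Enhancement of the Gq-mediated intracellular calcium response was scored.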
TRPML1 inh: blocks the human TRPML1 channel. Q9GZU1. TRPML1-inducible cells, Ca2+ dye fluorescence, FDSS; stronger effect = lower value; inhibition of EC80 agonist-evoked calcium signal. activity change, negative = inhibition, % (concentration not given with the values). actives 0.02% (n = 390,000). AID 624415; in the data active = activity change below about -50%;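 also: stimulus is agonist 54-4 at its EC80 concentration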
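TRPML1-DL cells, Tet-induced overnight (~16 h, 37 °C) at 1,500 cells/well, were loaded with Ca8 no-wash dye plus quencher for 45-90 min at room temperature. Compounds were pinned during FDSS kinetic reading; agonist 54-4 at EC80 (4 uM final) then added.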
TRHR agonist: agonists of human TRH receptor | P34981 | TRHR cells, calcium flux fluo-8, FDSS agonist mode | activation, % at 2 µM | actives 0.18% (n = 360,000) | AID 493084; in the data active = activation above about 30%
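In this calcium-flux screen, cells bearing human TRHR are dye-loaded with fluo-8, baselined for 10 cycles, then exposed to library compounds; positive kinetic calcium responses during the agonist phase mark hits, with TRH as control.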
TRPML1 ag: activates the human TRPML1 channel | Q9GZU1 | TRPML1-expressing cells, Ca2+ dye fluorescence, FDSS | activation, % (concentration not given with the values) | actives 0.12% (n = 410,000) | AID 624414; in the data active = activation above about 50%
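Calcium fluorescence on an FDSS kinetic reader gave the read-out. Tet-induced TRPML1-DL cells were plated overnight, dye-loaded (Ca8 with quencher, 45-90 min, room temperature, dark), then read 110 s after compound addition, and again 110 s after 4uM final 54-4 (EC80).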
Hits are given with their value; i = inactive; ? = inconclusive; nt = not tested or not shown; ! = not active in a repeat. Sampled rows, rich in hits. Any-hit rate of the full collection: about 0.81%.

SMILES	TRHR PAM	TRPML1 inh	TRHR agonist	TRPML1 ag
O=C1c2cccc3c(O)ccc(c23)C(=O)N1c1ccc(Cl)cc1	i	i	i	104
O=[S+]([O-])(c1ccc2c(c1)OCCO2)N1CCN([S+](=O)([O-])c2c(O)cc(F)cc2F)CC1	i	nt	i	nt
O=C(Nc1nc(-c2ccccc2)cs1)c1cccc(S(=O)(=O)N2CCN(Cc3ccccc3)CC2)c1	36.6	i	i	i
NNC(=O)C=C1CCN(c2ncc(C(F)(F)F)cc2Cl)CC1	i	i	i	i
Cc1ccc(S(=O)(=O)N(C)CC(=O)N2CCCC2)cc1	i	i	i	i
CC(=C/c1ccccc1)/C=N/n1c(C)n[nH]c1=S	32	nt	i	nt
Cc1cc2c(s1)c1cnn(Cc3c(Cl)cccc3Cl)c(=O)c1n2C	i	nt	i	nt
Cc1ccsc1/C=N/NC(=O)c1cc(-c2ccncc2)nc2ccccc12	36	i	i	i
S=C(Nc1ccc(Cl)cc1)NC1CCN(Cc2ccccc2)CC1	38.3	i	i	i
Cc1cc(NC(=O)COC(=O)c2ccc(OC(F)(F)F)cc2)no1	i	i	i	i
Cc1ccc(/C=C(\C#N)C(=O)Nc2cccc(Br)c2)o1	i	i	i	i
CC(C)C[C@@H](CN(C)N=O)N(C[C@H](Cc1ccccc1)N(CCc1ccccc1)N=O)N=O	i	i	i	i
Cc1cc[n+](C2CCCCC2)c2ccccc12	nt	nt	nt	i
O=c1c(/C=C(\O)c2ccccc2)nc2ccccc2n1-c1ccccc1	i	i	47	?
Cc1ccc2cc(CN(CC3CCCO3)C(=S)NCc3ccco3)c(=O)[nH]c2c1C (stereo not given)	34	i	i	i
COC(=O)Nc1c(-c2ccccc2)nc2ccc(Cl)cn12	i	i	i	i
Cc1ccc(NC(=O)Cn2cc(C(=O)C3CC3)c3ccccc32)c(C)c1	36.3!	i	i	i
O=[N+]([O-])c1ccc(-c2cc3ccccc3[nH]2)cc1	nt	nt	nt	i
O=C(COc1ccccc1C(=O)Nc1cccc(F)c1)Nc1ccc(Br)cc1	nt	nt	nt	i
O=C1c2cccc3c(N4CCCCC4)ccc(c23)C(=O)N1c1cccc(O)c1	i	i	73.3	87.5
CC(C)CCC(C(=O)O)C(C)CC(=O)NC1CCCCC1 (stereo not given)	i	i	i	i
Nc1cccc(/C=C2\C=Cc3ccccc32)c1	nt	nt	nt	i
C=C1C=C(C)n2ncc(C(=O)N(CCc3ccccc3)Cc3ccccc3)c2N1	nt	nt	nt	i
O=C(COc1ccccc1C(=O)Nc1ccccc1)NC1CCCCC1	nt	nt	nt	i
COc1ccc(C(=O)NC(=S)N(C)Cc2ccccc2)cc1Br	i	i	i	i
SMILES	TRHR PAM	TRPML1 inh	TRHR agonist	TRPML1 ag
CSC1=N/C(=C\c2ccccc2C)C(=O)S1	32	i	i	i
COc1ccc(OC)c(C2CC(=O)N(c3cccc(C)c3)C3=C2C(=O)OC3)c1 (stereo not given)	35.5	i	i	i
Cc1ccc(S(=O)(=O)CC2CSc3nnc(C)c(=O)n32)cc1 (stereo not given)	i	i	i	i
O=C(C[n+]1cccc(Br)c1)c1ccc(O)c(O)c1	nt	nt	nt	i
C[C@@H](NC(=O)c1[nH]cnc1C(=O)Nc1ccccc1)c1ccccc1	36	i	i	i
COc1ccc(Cl)cc1NC(=S)N1CCCCCC1	40	i	i	i
c1cc2c3c(c1)CCC[N+]3(C1CCCCC1)CCC2	nt	nt	nt	i
Cc1cc(C)cc(NC(=O)CCN2CC(C)OC(C)C2)c1 (stereo not given)	i	i	i	i
COC(=O)CNc1c(-c2ccccc2)nc2ccc(Br)cn12	38	i	i	i
O=c1[nH]c(CN2CCN(c3ccc(F)cc3)CC2)nc2ccccc12	34.0	i	i	i
Cc1ccccc1CCNC(=O)Cn1ccc2cc(S(=O)(=O)N3CCCC3)ccc21	30.1	i	i	i
COc1ccc(C2C(C(=O)c3cccs3)=C(O)C(=O)N2c2cccc(C)n2)cc1 (stereo not given)	i	i	i	i
CCN1/C(=C/C=C/C=C/C=C/c2sc3ccccc3[n+]2CC)Sc2ccccc21	31.6	i	i	i
CC1CC(C)CN(CCCSc2ccccc2)C1 (stereo not given)	32	i	i	i
CN1/C(=C\C(=O)c2cccc(S(=O)(=O)N3CCCCC3)c2)C(C)(C)c2ccccc21	30	i	i	i
O=C1c2cccc3c(O)ccc(c23)C(=O)N1Cc1ccco1	33	i	235	99
COc1cc(/C=C2/C=Cc3ccccc32)ccc1N(C)C	nt	nt	nt	i
CC(=O)Nc1ccc(Sc2ncccc2C(=O)Nc2ccc(OC(F)(F)F)cc2)cn1	i	i	i	52
COc1ccccc1N1C(=O)C2C(C(=O)c3ccccc3)=NN(c3ccccc3)C2C1=O (stereo not given)	i	i	i	i
S=Cc1ccc(/C=C/c2ccnc3ccccc23)cc1	nt	nt	nt	i
COc1ccc(-c2nn3c(-c4cc(-c5ccccc5)n[nH]4)nnc3s2)cc1	nt	nt	nt	i
COc1ccc(C(=O)c2sc3nc(C)cc(-c4cccs4)c3c2N)cc1OC	i	i	i	52.2
O=[S+]([O-])(c1c(F)cccc1F)N1CCN([S+](=O)([O-])c2cccc3nonc23)CC1	i	nt	i	nt
CCn1cc(/C=C/C(=O)Nc2c(C)nn(Cc3ccccc3)c2C)cn1	34.6	?	i	i
COc1cc(S(=O)(=O)N2CCCCC2)ccc1NC(=O)c1ccccc1Cl	i	i	i	i
SMILES	TRHR PAM	TRPML1 inh	TRHR agonist	TRPML1 ag
CC(=O)c1c(C)n(C)c2ccc(OC(=O)c3ccc([N+](=O)[O-])cc3)cc12	40	i	i	i
COc1cc(N(C)C)c(OC)cc1C=O	nt	nt	nt	i
CC(C)C(NC(=O)c1ccccc1Br)c1ccccc1 (stereo not given)	i	i	i	i
O=c1[nH]c(CN2CCN(c3ccccc3)CC2)nc2ccccc12	i	i	i	i
COc1ccccc1N1CCN(C2CCCN(C(=O)c3cscn3)C2)CC1 (stereo not given)	i	i	i	i
O=S(=O)(c1ccc2c(c1)OCCO2)N1CCN(S(=O)(=O)c2cccs2)CC1	i	nt	i	nt
Cc1ccc2nc(/C=C/c3ccc(N(C)C)cc3)ccc2c1	nt	nt	nt	i
COc1ccc(OC)c(NC(=S)N2CCCC2)c1	i	i	i	i
CCCCN(CCC(=O)O)c1ccc(/C=C/c2ccnc3ccccc23)cc1	nt	nt	nt	99
Cc1ccc(/C=N/NC(=O)c2nnn(-c3nonc3N)c2CN(C)C)o1	32	i	i	i
O=C(Cc1ccc(Cl)cc1)NO	nt	nt	nt	i
O=C(O)CSC1=NS(=O)(=O)c2ccccc21	nt	nt	nt	i
